PubChem BioAssay AID1048 (The Scripps Research Institute Molecular Screening Center, 2008)
Out of some 99,000 compounds screened, about 390 (0.39%) were called active. The sample as a whole holds a higher share of actives than the screen did. Values without a mark were called inactive. No stated cut-off is given here; in the data, active means TR-FRET ratio above about 2000; inactive means the rest.

assay: TR-FRET detection interference compounds, artefact control for PPARgamma SRC-3 recruitment agonists, biochemical, TR-FRET ratio (AID 1048); details: TR-FRET artefact counter-screen, PPARgamma/SRC-3 format; at 8 µM; hits give high values

Structure (SMILES)	TR-FRET ratio
COc1cccc(CNC(=O)CCN2C(=S)NC(C)(C)CC2C)c1 (stereo unspecified)	1480
CCN(C(=O)COC(=O)c1cc(NS(=O)(=O)c2ccc(Cl)c([N+](=O)[O-])c2)ccc1O)C1CCCCC1	1460
COc1cccc(NC(=O)CC(c2ccc(OC(C)C)cc2)c2ccccc2OC)c1 (stereo unspecified)	1470
CCSc1nc(C)c(CCOc2cccc(C)c2)c(=O)[nH]1	1860
Cc1ccc2[nH]c(C)c(CCNC(=O)NC3CCCCC3)c2c1	1590
Cc1cccc(Nc2nc3c(S(=O)(=O)c4ccccc4)nnn3c3ccccc23)c1C	1540
Cc1ccc(S(=O)(=O)NCCC(=O)Nc2ccc(C)c(Cl)c2)cc1C	1640
CCOc1ccc(NC(=O)CSc2ncnc3c2sc2ccccc23)cc1	3140 (active)
COc1cc(COCC(O)CN2CCN(Cc3ccc4c(c3)OCO4)CC2)cc(OC)c1OC (stereo unspecified)	1800
CN(CC(=O)N1CCN(c2ccccc2)CC1)S(=O)(=O)c1cccs1	1700
C(=N/Nc1cc(N2CCOCC2)nc(N2CCOCC2)n1)/c1ccccc1	1290
C/C(N)=C(/C#N)C(=O)COC(=O)CNS(=O)(=O)c1ccc(C)cc1	1640
Cc1ccc2c(c1)C1CN(C)CCC1N2C(=S)Nc1ccc(Cl)cc1Cl (stereo unspecified)	1610
O=C(Cc1c(F)cccc1Cl)Nc1ccc(-n2cnnn2)cc1	1510
CN(C)/N=C/c1cn(-c2ccccc2)nc1-c1cccnc1	1610
CCOC(=O)C1(CCOc2ccccc2)CCN(C(=O)c2cncs2)CC1	1510
Cc1cccc(C)c1NC(=O)C1(C)c2cccc[n+]2CC(=O)N1Cc1cccs1 (stereo unspecified)	1340
CCc1nnc(NC(=O)CSc2nnnn2-c2cccc(C(C)=O)c2)s1	1550
CSCC(=O)N1CCCC(C(=O)c2cc(F)ccc2F)C1 (stereo unspecified)	1400
O=C(Nc1ccncc1)c1cc(-c2ccccn2)nc2ccc(Br)cc12	1720
CC(C)N(C(=O)Cn1cc(SCC(=O)N2CCCC2)c2ccccc21)C(C)C	1440
COC(=O)c1ccc(C(=O)OC)c(NC(=S)N2CCN(c3ccc(F)cc3)CC2)c1	1500
CN(c1ccccc1)c1nc(N)c([N+](=O)[O-])c(NCc2ccco2)n1	1700
CC(=O)Nc1ccccc1OC(C)C(=O)N1CCC(C)CC1 (stereo unspecified)	1390

Structure (SMILES)	TR-FRET ratio
CC(Sc1cccc[n+]1[O-])C(=O)Nc1cccc(S(=O)(=O)N2CCOCC2)c1 (stereo unspecified)	1620
O=C(O)Cc1sc(-c2ccccc2)nc1-c1cccs1	2530 (active)
O=C(O)c1ccc2c3c(cccc13)C(=O)N(OS(=O)(=O)c1ccccc1)C2=O	1490
CCCOc1ccc(N/C=C/C(=O)C(C)(C)C)cc1	1370
CN(C)c1ccc(/C=N/Nc2cc(N3CCOCC3)nc(N3CCOCC3)n2)cc1	2070 (active)
COc1cc(CNc2ncn[nH]2)ccc1OCc1ccccc1C	1650
CCOc1ccc(CCNC(=O)CSc2cc(=O)n(C)c3ccc(Cl)cc23)cc1OCC	1800
Cc1csc(CN(C)C(=O)CC2C(=O)NCCN2CC(C)(C)C)n1 (stereo unspecified)	1590
COc1ccc(C2(CNC(=O)Cc3ccc(OC)c(OC)c3)CCCC2)cc1	1430
CCOC(=O)c1c(NC(=O)C(C)Sc2c[nH]c3ccccc23)sc2c1CCC2 (stereo unspecified)	3480 (active)
COc1cc(C(=O)Nc2cc(C(F)(F)F)ccc2N2CCOCC2)ccc1O	1560
Fc1ccc(COc2cccc(-c3n[nH]c(=S)o3)c2)cc1	2970 (active)
COc1ccc(C2CC(c3cccs3)=NN2C(=O)COC(=O)c2cc3ccccc3cc2O)cc1OC (stereo unspecified)	1600
COCc1c(C(=O)OCc2c(C)noc2C)oc2ccccc12	1630
Cc1c(C(=O)Nc2ccccc2)sc2nc3n(c(=O)c12)CCCCC3	1500
CCOC(=O)c1sc(NC(=O)COc2ncnc3ccccc23)c(C(=O)OCC)c1C	1650
CCOC(=O)c1ccc(NC(=O)c2cc(=O)[nH]c3ccccc23)cc1	1550
Cn1c(=O)cc(SCC(=O)N2CCCC2)c2cc(Cl)ccc21	3460 (active)
CCN1CCN(C(=O)CCN2C(=O)c3ccccc3C2=O)CC1	1540
Cc1ccccc1-c1n[nH]c(=S)n1/N=C/c1ccc(-c2ccccc2Br)o1	2150 (active)
CN(Cc1ccccn1)Cc1nc(-c2ccc(Cl)cc2)no1	1430
O=C(CSc1cccc[n+]1[O-])NCCCc1ccccc1	1360
COc1ccccc1NC(=O)COC(=O)Cc1ccc(S(=O)(=O)N2CCCCC2)s1	1680
Cc1c(C(N)=O)sc2ncn(CCOc3ccccc3)c(=O)c12	1550

Structure (SMILES)	TR-FRET ratio
O=C(CCN1CCCCC1)N=Nc1c(O)[nH]c2ccccc12	1900
CCOc1ccc(NC(=O)c2cc(C)nc3ccccc23)cc1	1470
O=C(NCc1ccc(F)cc1)C(c1ccccc1)N(C(=O)c1csnn1)C1CC1 (stereo unspecified)	1460
Cc1ccccc1-c1n[nH]c(=S)n1C	1470
CC(C)NC(=O)c1ccc(Cl)cc1Cl	1730
Fc1ccccc1Cc1ccc(Cl)nn1	1250
COc1ccc(CC(NC(C)=O)C(=O)NC2CCN(C(=O)C3CC3)CC2)cc1OC (stereo unspecified)	1430
Cc1ccc2nc(-c3cccc(Br)c3)cc(C(=O)Nn3cnnc3)c2c1	1410
O=C(NCc1ccncc1)NC12CC3CC(CC(C3)C1)C2	1490
COc1cccc(CC2(CO)CCCN(Cc3nc(-c4cccs4)oc3C)C2)c1 (stereo unspecified)	1600
CCc1cccc(CC)c1NC(=O)COc1ccccc1C(=O)c1cc(C#N)c(=O)n(C2CCCCC2)c1	1810
O=C(Nc1ccccc1C(=O)N1CCOCC1)c1ccc(Cl)cc1	1680
CC(C)(C)NC(=O)c1ccc(Cn2cc(C(F)(F)F)ccc2=O)cc1	1730
COc1ccc(S(=O)(=O)Nc2cccnc2)c(Cl)c1Cl	1690
CC(C)c1nc(CNC(=O)CC2C(=O)NCCN2Cc2ccoc2)cs1 (stereo unspecified)	1610
Cn1nnnc1NCc1ccc(Cl)c(Cl)c1	1750
Cc1ccc2nsnc2c1NC(=O)c1ccccc1[N+](=O)[O-]	1630
CN1/C(=C\C(=O)c2cccnc2Cl)C(C)(C)c2ccccc21	1630
CN1CCN(S(=O)(=O)c2cccc(C(=O)O)c2)CC1	1540
O=C(c1ccccc1Cl)N(Cc1ccccc1F)N1C(=O)CCCC1=O	1570
CCc1ccc(-n2c(SCc3cc(=O)n4cc(Br)ccc4n3)nc3[nH]ncc3c2=O)cc1	2480 (active)
COc1ccc(C(=O)Nc2ccc(NC(=O)C(C)C)nc2)cc1	1500
CCc1ccc(OCC(=O)OCC(=O)c2c(N)n(C)c(=O)n(C)c2=O)cc1	1320
CC/C(Cc1ccccc1)=N/NC(=O)CCn1nnc2ccccc21	1860

Structure (SMILES)	TR-FRET ratio
O=C(Nc1ccc2ccccc2c1)/C(=C\c1ccc2c(c1)OCO2)NC(=O)c1ccco1	1560
COc1ccc(C(=O)NNc2cc(C)nc(NNC(=O)c3ccc(OC)cc3)n2)cc1	1420
CCOC(=O)c1c(NC(=S)Nc2ccccc2C)sc2c1CCC2	1790
Cc1ccc(OCC(=O)NNC(=S)NCc2ccccc2)cc1	1530
CC(C)(C)C1CCC(C(=O)Nc2cccnc2)CC1 (stereo unspecified)	1510
OCC1(CCc2ccccc2)CCN(Cc2ccc3nsnc3c2)CC1	2140 (active)
CCOC(=O)c1c(NC(=O)CNC2CCCc3ccccc32)sc(C(N)=O)c1C (stereo unspecified)	2120 (active)
COCCCNc1nc2c(-c3cccc(C(F)(F)F)c3)nnn2c2ccccc12	2690 (active)
O=C(NCCCN1CCOCC1)c1ccc(N2CCCC2)c([N+](=O)[O-])c1	1590
CC1COc2ccccc2N1C(=O)c1cccnc1Cl (stereo unspecified)	1670
COc1ccc(N2CCN(C(=O)CNS(=O)(=O)c3ccc(C)c(C)c3)CC2)cc1	1450
Cc1ccc(C(=O)NC(=S)NCCN2CCOCC2)cc1	1640
Cc1ccnc(NC(=O)CCC(=O)N(CC(=O)NCCc2ccccc2)Cc2cccs2)c1	1720
CCn1c(=O)cc(SCC(=O)NCCC2=CCCCC2)c2ccccc21	1710
Cc1ccc(S(=O)(=O)N(C)c2ccc(OCC(=O)NC3=NCCS3)cc2)cc1	1460
CCC(C(=O)OCC(=O)Nc1ccc(C(=O)Nc2ccc(OC)cc2)cc1)c1ccccc1 (stereo unspecified)	1460
Cc1cc(OCC(=O)NC2CCN(C)CC2)ccc1[N+](=O)[O-]	1610
CCn1nc(C)cc1C(=O)N1CCCC(C(=O)c2cccc(OC)c2)C1 (stereo unspecified)	1380
CCN(CC)CCNc1nc(-c2ccc(OC(F)F)cc2)c(C)s1	1480
NC1=NC2(CCCCC2)N(c2ccc(F)cc2F)C(N)=N1	1410
CCN(CC)c1ccc(C(=O)N/N=C(\C)c2cccc(OC)c2)cc1	1500
O=C(CC1SC(=Nc2ccccc2F)N(CCN2CCOCC2)C1=O)Nc1ccc(F)cc1F (stereo unspecified)	1720
CN(C)c1ccc(N/C=C/C(=O)C(F)(F)F)cc1	2070 (active)
CCN(CC)c1ccc(C(=O)N/N=C/c2ccc(N3CCOCC3)cc2)cc1	1580
